High-throughput results from PubChem.
Only some compounds are listed: those with a hit (about 18% of all), similar ones and a draw of the others.
PLK1 PBD inh – qHTS for Inhibitors of PLK1-PDB (polo-like kinase 1 - polo-box domain): Primary Screen. Serine/threonine-protein kinase PLK1 (Homo sapiens), P53350. Plk1 PBD binding of FITC phosphopeptide, fluorescence polarization. Potency, µM, for inactives: max response, negative = inhibition, actives largely listed as inhibitors. actives 2.8% (n = 360,000). AID 720504, 2013; also: series mostly up to about 57 µM; nearly all actives have a fitted effect of over 65% in size
VDR inhibitor – Inhibitors of the vitamin D receptor (VDR): qHTS. VDR-SRC2-3 peptide fluorescence polarization, 2 h. Potency, µM, for inactives: max response, negative = inhibition, actives largely listed as inhibitors. actives 0.93% (n = 400,000). AID 504847, 2011
Target sequence (P11473 whole entry, looked up): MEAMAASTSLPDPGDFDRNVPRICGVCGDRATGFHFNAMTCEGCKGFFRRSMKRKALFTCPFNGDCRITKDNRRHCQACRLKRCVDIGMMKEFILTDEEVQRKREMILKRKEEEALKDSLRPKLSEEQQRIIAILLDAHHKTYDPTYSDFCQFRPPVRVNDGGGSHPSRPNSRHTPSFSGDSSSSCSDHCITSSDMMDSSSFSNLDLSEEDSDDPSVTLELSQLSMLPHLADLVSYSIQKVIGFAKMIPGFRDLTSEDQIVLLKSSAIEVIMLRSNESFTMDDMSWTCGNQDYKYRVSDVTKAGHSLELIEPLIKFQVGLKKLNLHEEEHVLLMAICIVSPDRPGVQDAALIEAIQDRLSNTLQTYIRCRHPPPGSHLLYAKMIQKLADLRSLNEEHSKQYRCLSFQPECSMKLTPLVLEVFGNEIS
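FP read-out; VDR + SRC2-3 coactivator peptide; 23 nl compound by pintool; 2 h RT incubation; reagents held at 4 deg C, protected from light.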
TDP1 cell noCPT – qHTS for Inhibitors of human tyrosyl-DNA phosphodiesterase 1 (TDP1): qHTS in cells in absence of CPT; Potency, µM (titrated, usually from 46.2 µM), for inactives: top-dose activity change, negative = growth inhibition, actives largely listed as inhibitors; AID 686978, 2013; actives 15% (n = 420,000); DT40 Tdp1-/- hTDP1 cells, no CPT, ATP luminescence, 48 h; also: nearly all actives have a fitted effect of over 55% in size
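Compound effects on proliferation are scored in DT40 Tdp1-/-;hTDP1 cells in the absence of CPT. ATP levels (CellTiter-Glo luminescence) are recorded after a ≥48 hr, 37 °C incubation.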
GCN5L2 inh – qHTS Assay for Inhibitors of GCN5L2. Histone acetyltransferase KAT2A (Homo sapiens), Q92830. GCN5L2 HAT assay, ThioGlo1 CoA-SH fluorescence. Potency, µM (titrated, usually from 58.9 µM), inactives show at the top dose activity change, negative = inhibition, hits mostly inhibitors. actives 0.21% (n = 390,000). AID 504327, 2011
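Titration-based screen in which CoA formation is detected via maleimide probe ThioGlo1 (50uM) turning fluorescent on thiol reaction; substrates H3(1-25) 75uM and acetyl-CoA 70uM, GCN5L2 20nM, 20 min incubation at room temperature.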
DT40 TDP1 CPT – qHTS for Inhibitors of human tyrosyl-DNA phosphodiesterase 1 (TDP1): qHTS in cells in presence of CPT; chicken DT40 Tdp1-/-;hTDP1 cells + 20 nM CPT, ATP luminescence, 48 h; Potency, µM (doses to about 46.2 µM), inactives show at the highest dose activity change, negative = growth inhibition, actives largely listed as inhibitors; actives 12% (n = 420,000); also: nearly all actives have a fitted effect of over 55% in size
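Chicken DT40 Tdp1-/- cells stably complemented with human TDP1 were seeded at 400 cells/well in medium containing 20 nM camptothecin, exposed to pin-transferred compounds, and grown at 37 °C for at least 48 hr. Viability was read as ATP luminescence.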
TDP1 block – qHTS Assay for Inhibitors of Tyrosyl-DNA Phosphodiesterase (TDP1). Tyrosyl-DNA phosphodiesterase 1 (Homo sapiens), Q9NUW8. recombinant TDP1, AlphaScreen DNA substrate cleavage. Potency, µM (top dose mostly 130 µM), inactives show top-dose activity change, negative = inhibition, actives largely listed as inhibitors. actives 0.28% (n = 350,000). AID 485290, 2010; also: nearly all actives have a fitted effect of over 40% in size
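Signal: AlphaScreen proximity between streptavidin donor and anti-FITC acceptor beads on intact substrate. Reaction: Tdp1 1 nM, substrate 15 nM final, 5 min RT after 15 min compound preincubation.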
Active calls of the source: *; [ ] = dose if it differs, or a comment. Calls follow the shape of the dose curve; as a rule, active = well fitted curve in the direction sought with a large enough effect; inconclusive = small, poorly fitted or top-dose-only effect, or another doubt; inactive = no such curve, though single readings can be large; an effect the other way counts as inactive or inconclusive. % is scaled to controls: 0 for no effect and ±100 for the full control effect; potency is read from the fitted curve at half-maximal effect.

How did Cc1cccc(C)c1-n1nnnc1C(c1ccnc2ccccc12)N1CCCN(C(=O)OC(C)(C)C)CC1 (centres undefined) do in these assays?
PLK1 PBD inh: -6%; TDP1 cell noCPT: 18µM*; DT40 TDP1 CPT: inconclusive

How did COc1cc(OC)c(NC(=O)c2ccc3nc(C(C)C)oc3c2)cc1Cl do in these assays?
VDR inhibitor: 9%; TDP1 cell noCPT: 18µM*; GCN5L2 inh: -4%; DT40 TDP1 CPT: 9.2µM*; TDP1 block: 5%

What do the screens show for `CCc1cccc(CC)c1NC(=O)CN1CCc2cc(OC)c(OC)cc2C1`?
GCN5L2 inh: 13%

How did CCc1nc2ccc(C(=O)NCCCN3CCCC3=O)cn2c1N(C)C(=O)c1cccc(OC)c1 do in these assays?
PLK1 PBD inh: -4%; TDP1 cell noCPT: -6%; DT40 TDP1 CPT: 2%

How did CC1(C(=O)Nc2nnc(SCc3ccccc3)s2)Cc2ccccc2C(=O)O1 (centres undefined) do in these assays?
PLK1 PBD inh: -8%; VDR inhibitor: -9%; TDP1 cell noCPT: inconclusive; GCN5L2 inh: -6%; DT40 TDP1 CPT: inconclusive; TDP1 block: -1%

How did CC(=O)c1ccc(S(=O)(=O)N2CCN(c3ccnc4cc(Cl)ccc34)CC2)cc1 do in these assays?
PLK1 PBD inh: -4%; TDP1 cell noCPT: 7.3µM*; DT40 TDP1 CPT: 8.2µM*

What do the screens show for `CCOc1ccc(Nc2nc3cc(Cl)c(Cl)cc3nc2-n2nc(C)cc2C)cc1`?
VDR inhibitor: -7%; TDP1 cell noCPT: 4%; GCN5L2 inh: -17%; DT40 TDP1 CPT: 3%; TDP1 block: -5%

How did COc1ccccc1CCNC(=O)C(C)Sc1nc(-c2ccccc2)cc(C(F)(F)F)n1 (centres undefined) do in these assays?
VDR inhibitor: 1%; TDP1 cell noCPT: 15µM*; GCN5L2 inh: -2%; DT40 TDP1 CPT: 16µM*; TDP1 block: 2%

How did O=C(c1csc2ccccc12)N1CCN(c2ccc(Cl)c(Cl)c2)CC1 do in these assays?
PLK1 PBD inh: -3%; VDR inhibitor: -8%; TDP1 cell noCPT: 23µM*; GCN5L2 inh: -6%; DT40 TDP1 CPT: 21µM*; TDP1 block: -2%

How did CCOC(=O)N1CCN(C(=O)/C=C/c2ccc(C(C)(C)C)cc2)CC1 do in these assays?
PLK1 PBD inh: -6%; VDR inhibitor: 4%; TDP1 cell noCPT: 16µM*; GCN5L2 inh: inconclusive; DT40 TDP1 CPT: inconclusive; TDP1 block: 3%

Results for O=C(N/N=C/c1ccccc1F)c1cc2c(ccc3ccccc32)o1 ?
PLK1 PBD inh: -6%; VDR inhibitor: 4%; TDP1 cell noCPT: -12%; GCN5L2 inh: -10%; DT40 TDP1 CPT: inconclusive; TDP1 block: 8.9µM*

What do the screens show for `Cc1ccc(NC(=O)CSc2nncn3c2cc2sccc23)cc1F`?
VDR inhibitor: 12%; TDP1 cell noCPT: inconclusive; GCN5L2 inh: -2%; DT40 TDP1 CPT: -1%; TDP1 block: 5%

How did O=C(CSc1ccccc1)Nc1ccccc1C(=O)O do in these assays?
PLK1 PBD inh: -11%; VDR inhibitor: -3%; TDP1 cell noCPT: 0%; DT40 TDP1 CPT: -19%; TDP1 block: -4%

What do the screens show for `CN(C)c1ccc(C=O)c(F)c1`?
TDP1 cell noCPT: -3%; DT40 TDP1 CPT: 17%

How did COc1ccc(Cn2nnnc2C(c2ccc3ncccc3c2)N2CCN(C3CCCCC3)CC2)cc1 (centres undefined) do in these assays?
PLK1 PBD inh: 2%; VDR inhibitor: -16%; TDP1 cell noCPT: inconclusive; GCN5L2 inh: -1%; DT40 TDP1 CPT: inconclusive; TDP1 block: 0%

How did O=C(CCl)c1ccc2c(c1)CCN2C(=O)C1CCCCC1 do in these assays?
PLK1 PBD inh: 0.75µM*; VDR inhibitor: 45µM*; TDP1 cell noCPT: 1.6µM*; GCN5L2 inh: -6%; DT40 TDP1 CPT: 1.3µM*; TDP1 block: 3%

How did COC(=O)c1ccc(NC(=S)NCCC2=CCCCC2)cc1 do in these assays?
PLK1 PBD inh: -17%; VDR inhibitor: -16%; TDP1 cell noCPT: -23%; GCN5L2 inh: 1%; DT40 TDP1 CPT: -12%; TDP1 block: 4%

How did CCCCOc1ccc(-c2nnc(-c3ccncc3)o2)cc1 do in these assays?
PLK1 PBD inh: 1%; VDR inhibitor: -14%; TDP1 cell noCPT: 21µM*; GCN5L2 inh: -5%; DT40 TDP1 CPT: inconclusive; TDP1 block: 5%

What do the screens show for `CCN1C(=O)[C@H]2[C@@H](c3ccc(-c4ccc(OC)cc4)cc3)N3CCCC[C@@]3(C(=O)OC)[C@H]2C1=O`?
PLK1 PBD inh: 3%; VDR inhibitor: 1%; TDP1 cell noCPT: 16µM*; GCN5L2 inh: -14%; DT40 TDP1 CPT: inconclusive; TDP1 block: -1%

How did CCOC(=O)c1[nH]c(C)c(C(=O)NCc2ccccn2)c1C do in these assays?
PLK1 PBD inh: -2%; VDR inhibitor: 1%; TDP1 cell noCPT: -7%; GCN5L2 inh: 1%; DT40 TDP1 CPT: -8%; TDP1 block: 5%

What do the screens show for `Cc1n[nH]c(C)c1S(=O)(=O)N(C)Cc1ccco1`?
PLK1 PBD inh: -7%; VDR inhibitor: 3%; TDP1 cell noCPT: 4%; GCN5L2 inh: -9%; DT40 TDP1 CPT: 9%; TDP1 block: -2%[56.1 µM]

Results for Cc1ccccc1OCC(=O)Nc1ccc2[nH]ncc2c1 ?
PLK1 PBD inh: -2%; VDR inhibitor: 3%; TDP1 cell noCPT: -27%; GCN5L2 inh: -13%; DT40 TDP1 CPT: -6%; TDP1 block: 3%

What do the screens show for `Cc1ccc(CSc2nc3ccccc3c(=O)n2CCCC(=O)NCc2ccco2)cc1`?
PLK1 PBD inh: -6%; VDR inhibitor: 7%; TDP1 cell noCPT: 12µM*; GCN5L2 inh: -2%; DT40 TDP1 CPT: inconclusive; TDP1 block: -3%

Results for COc1cccc(CNC(=O)CCNS(=O)(=O)c2ccc3[nH]c(=O)oc3c2)c1 ?
PLK1 PBD inh: 8%; VDR inhibitor: -2%; TDP1 cell noCPT: 4%; GCN5L2 inh: -30%; DT40 TDP1 CPT: -2%; TDP1 block: 1%
